Results filed as inconclusive are left out. Calls of active or inactive are those of the source. Calls come from the whole dose curve; as a rule, active = well fitted inhibition curve with a large enough effect; inconclusive = small, poorly fitted or top-dose-only effect; inactive = flat fitted curve, though single readings scatter.

Our source for the Potency values is PubChem BioAssay (NCATS).

What all share (experiment): qHTS profiling for inhibitors of Plasmodium falciparum proliferation (AID 504749); note: nearly all actives have a fitted effect of over 60% in size
What all share (conditions): P. falciparum in erythrocytes, SYBR Green DNA, 72 h; series mostly up to 28.7 µM

One experiment concerns CP262. The essentials: (§1)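 Fluorescence of SYBR Green-bound parasite DNA, read at 485/535 nm, served as the growth measure. Infected erythrocytes were cultured with compound 72 h; artemisinin (0.29 uM) and DMSO wells defined the normalization range.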
For a further experiment, the system named is CP265. In outline: as §1
In a further experiment the test system is CP266. In outline:
as §1

Another experiment concerns CP268. In outline:
as §1

In another experiment the test system is CP269. The essentials: as §1
For a further experiment, the system named is CP286. The essentials:
as §1

The test system of the next experiment is CP291. The essentials: as §1
Another experiment deals with CP297. The essentials:
as §1

Another experiment has as its system CP305. The essentials:
as §1

The test system of a further experiment is CP260. In outline: as §1
Potency is the fitted concentration of half-maximal effect.

For `CC1OC1P(=O)(O)O` (centres undefined), the Potency entry with CP262, with CP265, in the experiment on CP266, in the experiment on CP268, in the experiment with CP269 and in the experiment on CP286 was “inactive” in each case. The Potency result in the experiment with CP291, in the experiment with CP297 and with CP305 was “inactive” each time.

Regarding `O=C(CCN1CCN(CCO)CC1)N1c2ccccc2Sc2ccc(C(F)(F)F)cc21`, the Potency was 11.2 µM (active) in the experiment on CP260, 3.98 µM (active) with CP265 and 12.6 µM (active) with CP286. Besides, the Potency entry in the experiment with CP268, in the experiment on CP297 and in the experiment on CP305 was “inactive” each time.

For `COc1cc(/C=C/C(=O)N2CCN(CC(=O)N3CCCC3)CC2)cc(OC)c1OC`, the Potency entry with CP260, in the experiment with CP262, with CP265, in the experiment with CP266, in the experiment on CP268 and in the experiment with CP269 was “inactive” throughout. Also, the Potency result in the experiment with CP286, in the experiment with CP291, in the experiment with CP297 and in the experiment on CP305 was “inactive” each time.

`Cc1nc2ccccc2n1Cc1ccc(Cl)cc1`: the Potency entry with CP260, in the experiment with CP268, in the experiment on CP269, in the experiment with CP286, in the experiment with CP291 and in the experiment on CP297 was “inactive” in each case. The Potency entry in the experiment on CP305 is “inactive”.

For `CCCC(=O)OC[C@@H](OC(=O)CCC)[C@@H](OC(=O)CCC)[C@H](Cn1c2nc(=O)[nH]c(=O)c-2nc2cc(C)c(C)cc21)OC(=O)CCC`, the Potency result with CP262, in the experiment with CP266, with CP268, in the experiment with CP269, in the experiment with CP291 and in the experiment with CP297 was “inactive” each time.

Regarding `COc1cc(CNC(=O)CCCC/C=C/C(C)C)ccc1O`, the Potency result with CP260, with CP262, with CP265, with CP268, with CP269 and with CP286 was “inactive” each time. Also, the Potency entry in the experiment on CP291, in the experiment with CP297 and with CP305 was “inactive” each time.

Take `O=c1[nH]c2ccccc2n1CCCN1CCN(C(c2ccccc2)c2ccccc2)CC1`: the Potency entry in the experiment with CP262 is “inactive”.

As for `NC(=O)C(c1ccccc1)(c1ccccc1)[C@@H]1CCN(CCc2ccc3c(c2)CCO3)C1`, the Potency entry with CP266 and with CP269 was “inactive” throughout.

Regarding `O=C(O)c1cc(O)c(O)c(O)c1`, the Potency result with CP265, with CP266, with CP268, in the experiment with CP269, with CP286 and in the experiment on CP291 was “inactive” in each case. The Potency result in the experiment on CP297 and in the experiment on CP305 was “inactive” each time.

For the molecule `CN1[C@@H](CC(=O)c2ccccc2)CCC[C@H]1C[C@H](O)c1ccccc1`, the Potency entry in the experiment with CP262, in the experiment on CP266, in the experiment with CP268, in the experiment with CP269 and in the experiment on CP297 was “inactive” throughout.

Turning to `COc1cc(/C=C/C(=O)CC(=O)/C=C/c2ccc(O)c(OC)c2)ccc1O`, the Potency with CP297 is 13.5 µM (active).

On to `COC(=O)C1=C(C)NC(C)=C(C(=O)OCC(C)C)C1c1ccccc1[N+](=O)[O-]` (centres undefined), for which the Potency was 8.91 µM (active) in the experiment with CP286, 12 µM (active) with CP291 and 16.9 µM (active) with CP297.

Turning to `CN1[C@@H]2CC[C@H]1CC(OC(c1ccccc1)c1ccccc1)C2` (some centres undefined), the Potency entry with CP260, in the experiment on CP266 and in the experiment on CP297 was “inactive” each time. The Potency in the experiment on CP286 was 11.2 µM (active).

As to `C=C(Nc1ccc(OCC)cc1)Nc1ccc(OCC)cc1`, the Potency result in the experiment with CP260, in the experiment on CP262, in the experiment on CP265, in the experiment with CP266, in the experiment on CP268 and with CP269 was “inactive” in each case. For the same molecule, the Potency entry with CP286, in the experiment with CP291, with CP297 and with CP305 was “inactive” in each case.

As to `CCCCCCCCCCCC(=O)[O][Sn]([CH2]CCC)([CH2]CCC)[O]C(=O)CCCCCCCCCCC`, the Potency with CP260 was 10 µM (active). Also, the Potency result in the experiment on CP262, in the experiment with CP265, in the experiment with CP266, in the experiment on CP268, with CP269 and in the experiment on CP291 was “inactive” each time. The Potency result with CP297 and in the experiment with CP305 was “inactive” each time.

Take `Oc1c(Br)cc(Br)c2cccnc12`: the Potency entry in the experiment with CP260, with CP265, in the experiment with CP266, in the experiment on CP268, with CP269 and in the experiment with CP286 was “inactive” each time. In addition, the Potency result in the experiment on CP291, with CP297 and with CP305 was “inactive” in each case.

For `Clc1ccccc1-c1nc(-c2ccncc2)no1`, the Potency entry in the experiment on CP260, in the experiment on CP262, in the experiment with CP265, in the experiment on CP266, in the experiment with CP268 and with CP269 was “inactive” in each case. Moreover, the Potency result with CP286, in the experiment on CP291, with CP297 and with CP305 was “inactive” throughout.

As for `Nc1c(CC(=O)O)cccc1C(=O)c1ccc(Br)cc1`, the Potency result with CP260, in the experiment with CP262, in the experiment with CP265, in the experiment on CP266, with CP268 and with CP269 was “inactive” in each case. In addition, the Potency entry with CP286, in the experiment with CP291 and in the experiment on CP305 was “inactive” throughout.

On to `CC1(C)[C@@H](O)CC[C@]2(C)[C@H]3C(=O)C=C4[C@@H]5C[C@@](C)(C(=O)O)CC[C@]5(C)CC[C@@]4(C)[C@]3(C)CC[C@@H]12`, for which the Potency result in the experiment on CP260, in the experiment on CP262, in the experiment on CP265, in the experiment on CP268, in the experiment with CP269 and in the experiment with CP286 was “inactive” throughout. The Potency entry in the experiment with CP291, in the experiment with CP297 and with CP305 was “inactive” each time.

For `CCCCCC[C@@H](O)C/C=C\CCCCCCCC(=O)O`, the Potency entry in the experiment with CP260, in the experiment with CP262, in the experiment with CP265, with CP268, with CP269 and in the experiment with CP286 was “inactive” each time. The Potency result with CP291, in the experiment with CP297 and with CP305 was “inactive” throughout.

Consider `c1ccc2sc(SN3CCOCC3)nc2c1`, for which the Potency entry with CP262, in the experiment with CP265, in the experiment on CP266, in the experiment with CP268, with CP269 and in the experiment on CP286 was “inactive” throughout. Further, the Potency entry with CP291, in the experiment on CP297 and in the experiment on CP305 was “inactive” throughout.

Consider `Nc1ccc(O)c(C(=O)O)c1`, for which the Potency result in the experiment on CP260, in the experiment with CP262, with CP265, in the experiment with CP268, in the experiment on CP269 and in the experiment on CP286 was “inactive” throughout. The Potency result with CP291, with CP297 and in the experiment on CP305 was “inactive” in each case.
